Assay results published in PubChem BioAssay (Tox21).
Records with an inconclusive call do not appear. Activity calls are given as the source filed them. Unless noted, calls come from the whole dose curve; as a rule, active = well fitted curve in the direction sought with a large enough effect in the repeat runs; inconclusive = weak or mixed curves; inactive = no such curve, though single readings can be large; an effect the other way counts as inactive or inconclusive.

Columns and labels:
[1] = target: Estrogen receptor (Homo sapiens) (UniProt P03372); assay: qHTS assay to identify small molecule antagonists of the estrogen receptor alpha (ER-alpha) signaling pathway using the BG1 cell line in the presence of 0.1 nM 17-beta-estradiol (AID 1259244); note: nearly all actives have a fitted effect of over 50% in size; note: potency is the fitted concentration of half-maximal effect
Sequence of Estrogen receptor (Homo sapiens) (P03372 whole entry, looked up): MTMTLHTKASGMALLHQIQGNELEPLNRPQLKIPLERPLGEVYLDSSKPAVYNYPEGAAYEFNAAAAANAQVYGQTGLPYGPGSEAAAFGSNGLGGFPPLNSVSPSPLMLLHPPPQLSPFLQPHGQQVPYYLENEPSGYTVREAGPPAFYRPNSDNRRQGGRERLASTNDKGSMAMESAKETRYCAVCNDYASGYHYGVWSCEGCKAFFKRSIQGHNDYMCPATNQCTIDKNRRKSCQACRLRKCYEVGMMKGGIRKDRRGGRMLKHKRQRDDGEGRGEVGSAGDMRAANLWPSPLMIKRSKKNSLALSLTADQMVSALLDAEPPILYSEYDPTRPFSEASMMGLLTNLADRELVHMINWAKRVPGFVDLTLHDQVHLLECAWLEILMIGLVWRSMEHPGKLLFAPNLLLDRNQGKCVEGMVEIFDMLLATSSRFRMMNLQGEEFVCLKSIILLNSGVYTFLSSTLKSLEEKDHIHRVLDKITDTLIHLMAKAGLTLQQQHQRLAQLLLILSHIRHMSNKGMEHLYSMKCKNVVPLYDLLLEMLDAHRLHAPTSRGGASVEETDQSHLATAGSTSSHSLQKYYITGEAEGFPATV
In short: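 VM7Luc4E2; 4xERE-luciferase; 0.1 nM E2 final; 22 h co-incubation, 37C; ONE-Glo luminescence after 30 min at room temperature.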

[2] = qHTS assay to identify small molecule HDAC inhibitors (AID 1259364);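 note: wild-type HCT-116 cells with endogenous class I/II HDAC activity; top concentration of the series differs between compounds; nearly all actives have a fitted effect of over 45% in size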
In short: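 Relative class I and II HDAC activity is taken from the luminogenic signal in HCT-116 cells, with compound exposure 2 hr and reagent development 30 min at room temperature.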

[3] = qHTS assay to identify small molecule HDAC inhibitors - cell viability counter screen (AID 1259365); note: series mostly up to about 92 µM; nearly all actives have a fitted effect of over 50% in size
In short: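 Wild-type HCT-116 cells, 1,500/well, cultured overnight, then compound-treated 2 h at 37 C. Viability measured as ATP luminescence with CellTiter-Glo after 30 min at room temperature.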

[4] = qHTS assay to identify small molecule antagonists of the sonic hedgehog signaling (Shh) pathway - cell viability counter screen (AID 1259367); note: nearly all actives have a fitted effect of over 55% in size; note: potency is the fitted concentration of half-maximal effect
In short: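 Using CellTiter-Fluor, viability of Gli1-Luc reporter 3T3 cells is read by fluorescence in the wells used for the Shh luciferase assay. Treatment lasts 23 hr with conditioned medium, then reagent 1 hr at 37C.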

[5] = qHTS assay to identify small molecule agonists of the sonic hedgehog signaling (Shh) pathway (AID 1259368; calls by dose curve;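 note: NIH/3T3-derived 3T3Gli1-Luc cells carrying a stable Gli1-driven firefly luciferase reporter; series mostly up to about 92 µM; nearly all actives have a fitted effect of over 15% in size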)
In short: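 Mouse fibroblast (NIH/3T3) reporter cells with stably integrated Gli1-Luc were treated 24 hr with compound; firefly luciferase luminescence served as the read-out.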

[6] = qHTS assay to identify small molecule antagonists of the sonic hedgehog signaling (Shh) pathway (AID 1259369; calls by dose curve; note: nearly all actives have a fitted effect of over 45% in size; note: potency is the fitted concentration of half-maximal effect)
In short: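 Conditioned medium drives Shh signalling in 3T3Gli1-Luc cells; compounds in DMSO co-applied, 24hr at 37 C, then luciferase luminescence.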

[7] = qHTS assay to identify small molecule agonists of the androgen receptor (AR) signaling pathway in the presence of an antagonist - cell viability counter screen (AID 1259379); note: nearly all actives have a fitted effect of over 25% in size; note: potency is the fitted concentration of half-maximal effect;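 for activity change, negative = cytotoxicity: MDA-kb2 human breast cancer cells carrying an MMTV luciferase reporter; series mostly up to about 92 µM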
In short: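 A CellTiter-Fluor read-out measured viability of MDA-kb2 reporter cells (MMTV promoter with AR and GR response elements). Treatment: nilutamide 3.0uM final with compounds at 15 concentrations, 16 hr, 37C, 0% CO2.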

[8] = qHTS assay to identify small molecule agonists of the estrogen receptor beta (ER-beta) signaling pathway - cell viability counter screen (AID 1259380); note: nearly all actives have a fitted effect of over 30% in size; note: potency is the fitted concentration of half-maximal effect
In short: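 Cells used were ER-beta-UAS-bla HEK293T in medium with 2% charcoal-stripped FBS. They were treated for 16 hr at 37C. Viability came from CellTiter-Glo luminescence.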

[9] = qHTS assay to identify small molecule antagonists of the estrogen receptor beta (ER-beta) signaling pathway - cell viability counter screen (AID 1259382); note: nearly all actives have a fitted effect of over 55% in size; note: potency is the fitted concentration of half-maximal effect; for activity change, negative = cytotoxicity: series mostly up to about 92 µM
In short: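 Agonist-stimulated (1nM E2) ER-beta-UAS-bla HEK293T cells are incubated with library compounds for 16 hr at 37C. Cell viability is then assessed in the reporter-assay wells by adding CellTiter-Glo and reading luminescence after 30 min.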

[10] = target: Estrogen receptor (Homo sapiens) (UniProt P03372); assay: qHTS assay to identify small molecule agonists of the estrogen receptor alpha (ER-alpha) signaling pathway in the presence of an antagonist (AID 1259383; calls by dose curve; note: top concentration of the series differs between compounds; nearly all actives have a fitted effect of over 15% in size)
In short: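 Using VM7Luc4E2 cells seeded 24hr before treatment, antagonist ICI-182,780 (10.0nM final) was added, followed by compounds at 15 concentrations. Plates incubated 22hr; ONE-Glo luminescence quantified reporter activity.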

[11] = target: Thyrotropin receptor (Homo sapiens) (UniProt P16473); assay: qHTS assay to identify small molecule antagonists of the thyroid stimulating hormone receptor (TSHR) signaling pathway (AID 1259385; calls by dose curve; note: nearly all actives have a fitted effect of over 20% in size)
Sequence of Thyrotropin receptor (Homo sapiens) (P16473 whole entry, looked up): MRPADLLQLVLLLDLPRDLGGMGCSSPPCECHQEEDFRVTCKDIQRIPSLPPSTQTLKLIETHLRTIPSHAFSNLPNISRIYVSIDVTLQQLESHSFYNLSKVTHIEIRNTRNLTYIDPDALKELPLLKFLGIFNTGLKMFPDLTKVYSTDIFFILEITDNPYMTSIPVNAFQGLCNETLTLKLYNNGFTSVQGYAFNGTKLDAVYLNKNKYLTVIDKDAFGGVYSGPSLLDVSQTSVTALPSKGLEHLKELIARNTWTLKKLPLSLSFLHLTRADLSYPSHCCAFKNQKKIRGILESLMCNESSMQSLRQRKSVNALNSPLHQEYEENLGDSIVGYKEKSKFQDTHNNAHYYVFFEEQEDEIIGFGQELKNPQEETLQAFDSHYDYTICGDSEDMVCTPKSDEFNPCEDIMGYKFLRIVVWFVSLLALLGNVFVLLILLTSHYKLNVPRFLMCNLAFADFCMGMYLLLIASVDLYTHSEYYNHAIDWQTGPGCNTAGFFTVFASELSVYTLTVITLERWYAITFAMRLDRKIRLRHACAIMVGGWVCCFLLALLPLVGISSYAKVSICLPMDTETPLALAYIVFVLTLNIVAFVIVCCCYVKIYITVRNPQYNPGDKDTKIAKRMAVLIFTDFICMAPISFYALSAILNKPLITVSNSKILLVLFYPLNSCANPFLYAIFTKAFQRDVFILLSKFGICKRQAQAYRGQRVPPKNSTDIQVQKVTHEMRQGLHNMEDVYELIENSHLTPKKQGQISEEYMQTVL
In short: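 Antagonist mode: compound-treated TSHR-expressing HEK293 cells were stimulated with 1.5 ng/mL TSH (final) in presence of Ro20-1724 for 30 min at RT. HTRF cAMP detection after 1 h; each compound tested at 15 concentrations, triplicate.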

[12] = qHTS assay to identify small molecule agonists of the estrogen receptor alpha (ER-alpha) signaling pathway in the presence of an antagonist - cell viability counter screen (AID 1259386);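 note: cells exposed to compounds for 22 h at 37 °C before the viability read; nearly all actives have a fitted effect of over 30% in size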; note: potency is the fitted concentration of half-maximal effect; for activity change, negative = cytotoxicity: series mostly up to about 92 µM
In short: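 ICI-182,780 at 10.0nM final accompanies the compound titration (15 concentrations, 22hr, 37C) on VM7Luc4E2 cells. The CellTiter-Fluor fluorescence readout runs in the same wells as the luciferase assay.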

[13] = qHTS assay to identify small molecule agonists of the sonic hedgehog signaling (Shh) pathway - cell viability counter screen (AID 1259366); note: nearly all actives have a fitted effect of over 50% in size; note: potency is the fitted concentration of half-maximal effect
In short: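 NIH/3T3-derived Gli1-Luc reporter cells, 2,000 per well, received compound after 4 h and were treated about 23 h at 37C. Viability measured in the same wells by CellTiter-Fluor fluorescence after 1 h.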

[14] = qHTS assay to identify small molecule agonists or antagonists of the thyroid stimulating hormone receptor (TSHR) signaling pathway - wild type cell line counter screen (AID 1259384; calls by dose curve)
In short: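 Counter screen in untransfected Hek293: compounds (15-point titration, triplicate) plus phosphodiesterase inhibitor Ro20-1724 added after 18 h plating; 30 min RT. Intracellular cAMP via competitive d2/cryptate immunoassay, 1 h incubation.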

[15] = target: Progesterone receptor (Homo sapiens) (UniProt P06401); assay: qHTS assay to identify small molecule agonists of the progesterone receptor (PR) signaling pathway (AID 1346784; calls by dose curve; note: nearly all actives have a fitted effect of over 30% in size)
Sequence of Progesterone receptor (Homo sapiens) (P06401 whole entry, looked up): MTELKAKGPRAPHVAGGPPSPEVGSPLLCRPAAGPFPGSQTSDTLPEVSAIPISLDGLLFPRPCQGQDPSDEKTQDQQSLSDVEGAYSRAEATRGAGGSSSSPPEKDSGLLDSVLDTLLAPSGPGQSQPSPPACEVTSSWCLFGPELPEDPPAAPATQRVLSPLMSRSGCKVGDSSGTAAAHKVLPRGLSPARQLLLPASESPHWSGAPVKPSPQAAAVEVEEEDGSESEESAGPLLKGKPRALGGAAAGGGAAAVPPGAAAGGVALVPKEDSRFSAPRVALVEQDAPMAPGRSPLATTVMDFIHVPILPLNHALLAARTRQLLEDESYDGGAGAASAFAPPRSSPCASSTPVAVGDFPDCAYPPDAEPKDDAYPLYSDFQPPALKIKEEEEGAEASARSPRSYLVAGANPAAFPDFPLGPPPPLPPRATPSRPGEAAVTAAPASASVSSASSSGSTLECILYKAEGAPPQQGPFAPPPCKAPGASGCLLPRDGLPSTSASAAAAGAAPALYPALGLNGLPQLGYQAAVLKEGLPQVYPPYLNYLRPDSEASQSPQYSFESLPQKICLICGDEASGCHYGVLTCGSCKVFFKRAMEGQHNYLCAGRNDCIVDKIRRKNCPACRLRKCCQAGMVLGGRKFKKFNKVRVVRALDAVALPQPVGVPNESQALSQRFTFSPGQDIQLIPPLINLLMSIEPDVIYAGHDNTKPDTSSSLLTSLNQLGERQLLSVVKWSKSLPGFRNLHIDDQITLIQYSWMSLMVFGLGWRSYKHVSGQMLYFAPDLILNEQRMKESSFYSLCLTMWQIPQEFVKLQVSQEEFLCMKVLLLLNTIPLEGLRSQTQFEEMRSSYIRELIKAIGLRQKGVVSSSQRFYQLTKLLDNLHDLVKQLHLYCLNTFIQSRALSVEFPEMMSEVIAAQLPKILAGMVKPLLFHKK
In short: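 PR-UAS-bla HEK 293T cells (beta-lactamase reporter under UAS) in 2% charcoal-stripped FBS, dosed with 23 nL compound after 6 hr, incubated 16hr at 37C. LiveBLAzer B/G FRET substrate added, fluorescence read after 2 hours.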

[16] = target: Estrogen receptor beta (Homo sapiens) (UniProt Q92731); assay: qHTS assay to identify small molecule agonists of the estrogen receptor beta (ER-beta) signaling pathway (AID 1259377; active = well fitted activation curve with a large enough effect in the signal ratio in the repeat runs, not every such curve was filed as active; the % refers to the signal ratio)
Sequence of Estrogen receptor beta (Homo sapiens) (Q92731 whole entry, looked up): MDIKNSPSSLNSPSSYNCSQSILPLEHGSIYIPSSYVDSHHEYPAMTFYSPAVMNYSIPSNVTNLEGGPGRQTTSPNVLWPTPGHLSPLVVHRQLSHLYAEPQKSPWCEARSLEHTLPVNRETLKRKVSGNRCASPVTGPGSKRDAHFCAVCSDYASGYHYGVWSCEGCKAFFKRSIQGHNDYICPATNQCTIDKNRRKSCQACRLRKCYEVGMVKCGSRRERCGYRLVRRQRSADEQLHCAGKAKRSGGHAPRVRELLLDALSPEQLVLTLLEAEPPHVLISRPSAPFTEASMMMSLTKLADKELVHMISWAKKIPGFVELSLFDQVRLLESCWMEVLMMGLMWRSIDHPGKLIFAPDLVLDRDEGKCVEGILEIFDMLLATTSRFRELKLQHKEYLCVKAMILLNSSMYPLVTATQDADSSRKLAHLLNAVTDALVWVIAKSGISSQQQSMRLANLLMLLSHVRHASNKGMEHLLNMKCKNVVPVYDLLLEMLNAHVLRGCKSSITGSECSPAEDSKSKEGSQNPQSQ
In short: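 ER-beta-UAS-bla HEK293T cells in medium with 2% charcoal-stripped FBS were exposed to compounds for 16 h at 37C. Beta-lactamase reporter activity was read as fluorescence after 2 h with LiveBLAzer B/G FRET substrate at room temperature.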

[17] = target: Estrogen receptor beta (Homo sapiens) (UniProt Q92731); assay: qHTS assay to identify small molecule antagonists of the estrogen receptor beta (ER-beta) signaling pathway (AID 1259378; active = well fitted inhibition curve with a large enough effect in the signal ratio in the repeat runs, not every such curve was filed as active; the % refers to the signal ratio)
In short: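 Antagonist mode: compounds added to beta-lactamase reporter HEK293T ER-beta-UAS cells stimulated with E2 (1nM final), 16 hr at 37C. LiveBLAzer B/G FRET substrate, 2 hours room temperature, fluorescence read-out.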

[18] = qHTS assay to identify small molecule phospholipidosis (PLD) inducers (AID 1259344; active = well fitted curve in the direction sought with a large enough effect; an effect the other way counts as inactive or inconclusive)
In short: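 Fluorescent phospholipid staining (LipidTOX Red) measured by automated microscopy in fixed HepG2 cells after 24 h treatment; nuclei counterstained with Hoechst 33342; amiodarone as reference inducer.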
% is set by controls: 0 for no effect and ±100 for the full control effect.

CCCCCCCCCCCCCC[n+]1ccccc1
active: Potency [1] 2.17 µM | Potency [4] 61.1 µM | Potency [6] 0.0049 µM | Potency [7] 3.06 µM | Potency [8] 30.6 µM | Potency [9] 61.1 µM | Potency [12] 54.5 µM
inactive: Potency [2] | Potency [3] | Potency [5] | Potency [10] | Potency [11]

Clc1nc2ccccc2s1
inactive: Potency [1] | Potency [2] | Potency [13] | Potency [4] | Potency [5] | Potency [6] | Potency [8] | Potency [9] | Potency [10] | outcome [14] | Potency [11] | Potency [12] | outcome [15]

C/C=C/C(=O)Oc1c(CCCCCC(C)C)cc([N+](=O)[O-])cc1[N+](=O)[O-]
inactive: Potency [2] | Potency [3] | Potency [5] | Potency [10] | outcome [14] | Potency [11]
active: Potency [1] 4.33 µM | Potency [4] 54.5 µM | Potency [6] 2.17 µM | Potency [8] 30.6 µM | Potency [9] 48.6 µM | Potency [12] 9.69 µM

OCCC(O)CO (stereo unspecified)
inactive: Potency [1] | Potency [2] | Potency [13] | Potency [4] | Potency [5] | Potency [6] | Potency [7] | Potency [8] | Potency [9] | Potency [10] | outcome [14] | Potency [11] | Potency [12] | outcome [15]

COC(=O)CC(C)CCC=C(C)C (stereo unspecified)
inactive: Potency [1] | Potency [2] | Potency [3] | Potency [13] | Potency [4] | Potency [5] | Potency [16] | Potency [17] | Potency [7] | Potency [8] | Potency [9] | Potency [10] | Potency [12] | outcome [15]

C=CC(=C)CC/C=C(\C)CCC=C(C)C
inactive: activity change, negative = inhibition [1] 3.24% [at 19 µM] | activity change, negative = inhibition [2] 8.2% [at 19 µM] | activity change, negative = cytotoxicity [3] 3.69% [at 19 µM] | viability change, negative = cytotoxic [13] -6.51% [at 19 µM] | viability change, negative = cytotoxic [4] -4.46% [at 19 µM] | activity change [5] 0.047% [at 18.9 µM, hits give high values] | activation [16] 1.85% [at 19 µM] | activity, negative = inhibition [17] -20.6% [at 19 µM] | activity change, negative = cytotoxicity [7] 1.35% [at 19 µM] | activity change, negative = cytotoxicity [8] -10.3% [at 19 µM] | activity change, negative = cytotoxicity [9] -3.14% [at 19 µM] | activation [10] 1.51% [at 19 µM] | cAMP activity change [14] 3.85% [at 18.9 µM] | activity change, negative = inhibition [11] 0.374% [at 19 µM] | activity change, negative = cytotoxicity [12] -2.45% [at 19 µM] | activation [15] 0.395% [at 19 µM]

Nc1ncnc2c1ncn2[C@@H]1O[C@H](COP(=O)(O)O)[C@@H](O)[C@H]1O
inactive: Potency [18] | Potency [2] | Potency [4] | Potency [5] | Potency [6] | Potency [16] | Potency [7] | Potency [9] | outcome [14] | Potency [11] | Potency [12] | outcome [15]
active: Potency [8] 26.6 µM

C/C=C/C=N/NC(=O)c1ccncc1
inactive: Potency [18] | Potency [2] | Potency [3] | Potency [5] | Potency [6] | Potency [16] | Potency [7] | Potency [8] | Potency [9] | outcome [14] | Potency [12] | outcome [15]
active: Potency [4] 26.6 µM

Oc1c(Br)cc(Br)c2cccnc12
active: Potency [13] 7.5 µM | Potency [6] 2.37 µM | Potency [8] 1.19 µM
inactive: Potency [18] | Potency [2] | Potency [3] | Potency [5] | Potency [10] | outcome [14] | Potency [11] | Potency [12]

CC(=O)Nc1ccc(O)cc1
inactive: Potency [18] | Potency [2] | Potency [3] | Potency [13] | Potency [4] | Potency [5] | Potency [6] | Potency [7] | Potency [8] | Potency [9] | Potency [12]

C=CC(=O)OCC(O)COc1ccccc1 (stereo unspecified)
active: Potency [13] 27.3 µM
inactive: Potency [1] | Potency [4] | Potency [5] | Potency [6] | Potency [16] | Potency [17] | Potency [9] | Potency [10] | Potency [12] | outcome [15]

CC(C)OC(=O)c1cc(C(=O)OC(C)C)cc([N+](=O)[O-])c1
inactive: Potency [18] | Potency [3] | Potency [4] | Potency [5] | Potency [17] | Potency [7] | Potency [9] | outcome [14] | Potency [11] | Potency [12] | outcome [15]

Brc1ccccc1-c1ccccc1
inactive: Potency [18] | Potency [2] | Potency [3] | Potency [13] | Potency [4] | Potency [5] | Potency [6] | Potency [7] | Potency [9] | Potency [12]

CC[N+](CC)(CC)Cc1ccccc1
inactive: Potency [1] | Potency [2] | Potency [4] | Potency [5] | Potency [6] | Potency [16] | Potency [17] | Potency [7] | Potency [8] | Potency [9] | Potency [10] | Potency [12]

CSc1c(Cl)c(Cl)c(Cl)c(Cl)c1Cl
inactive: Potency [2] | Potency [3] | Potency [13] | Potency [4] | Potency [5] | Potency [6] | Potency [16] | Potency [17] | Potency [7] | Potency [9] | outcome [14] | Potency [12] | outcome [15]
